Bcl-xL primary: inhibitors of human Bcl-xL, primary screen, biochemical, fluorescence polarization, HTS | Bcl-2-like protein 1 (Homo sapiens), Q07817 | GST-Bcl-xL / FITC-Bim BH3 peptide fluorescence polarization | inhibition, % at 10.9 µM | actives 0.7% (n = 320,000);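 active means inhibition above the mean of all tested compounds plus 3 SD, cutoff set per campaign, cut at about 30% in these data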;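 further: 0% = DMSO wells and 100% = unlabeled Bim-BH3 peptide competitor; inhibitors lower millipolarization by displacing the labeled peptide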
Target sequence (Q07817 whole entry, looked up): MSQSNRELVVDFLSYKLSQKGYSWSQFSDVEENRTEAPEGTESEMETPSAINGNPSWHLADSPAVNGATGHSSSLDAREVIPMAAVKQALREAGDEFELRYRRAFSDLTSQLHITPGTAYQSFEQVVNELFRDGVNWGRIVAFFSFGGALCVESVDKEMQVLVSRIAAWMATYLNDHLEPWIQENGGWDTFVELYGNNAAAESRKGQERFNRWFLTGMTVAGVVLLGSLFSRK
Mcl1-Bid inh: Mcl-1/Bid binding inhibitors, primary screen, biochemical, TR-FRET, 1536-well | TR-FRET Mcl-1/Bid-Dy647 peptide binding | inhibition, % at 21.7 µM | actives 0.97% (n = 220,000) | AID 1021, 2008;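 active means compounds that cut the binding signal by more than half at the single screening dose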;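 further: His-tagged Mcl-1 with europium anti-His antibody binding Bid BH3 peptide; 0% = Mcl-1 plus peptide wells and 100% = peptide-only wells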
Target sequence (Q07820 whole entry, looked up): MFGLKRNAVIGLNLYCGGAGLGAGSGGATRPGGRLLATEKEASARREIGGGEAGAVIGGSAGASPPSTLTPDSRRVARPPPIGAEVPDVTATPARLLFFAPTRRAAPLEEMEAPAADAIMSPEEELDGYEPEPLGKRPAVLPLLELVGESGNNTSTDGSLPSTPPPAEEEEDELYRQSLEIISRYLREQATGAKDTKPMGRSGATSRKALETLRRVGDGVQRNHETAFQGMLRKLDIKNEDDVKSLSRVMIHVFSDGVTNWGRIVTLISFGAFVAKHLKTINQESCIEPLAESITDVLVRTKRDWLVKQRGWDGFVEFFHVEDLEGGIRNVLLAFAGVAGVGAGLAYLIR
Mcl1-Noxa inh: Mcl-1/Noxa binding inhibitors, primary screen, biochemical, TR-FRET, 1536-well. inhibition, % at 21.7 µM. TR-FRET Mcl-1/Noxa peptide binding, 2 h. AID 1022, 2008. actives 1.5% (n = 220,000);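 active means compounds that cut the protein-peptide binding signal by more than 50% relative to plate controls in a single-dose test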;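 further: His-tagged Mcl-1 with rhodamine Noxa BH3 peptide and terbium anti-His antibody; 0% = Mcl-1 plus Noxa peptide wells and 100% = peptide-only wells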
GLD-1 RNA inh: GLD-1/TGE RNA complex disruptors, primary screen, biochemical, fluorescence polarization; Female germline-specific tumor suppressor gld-1 (Caenorhabditis elegans), Q17339; purified GLD-1 + fluorescein TGE RNA; inhibition, % at 5.96 µM; actives 0.44% (n = 320,000); AID 2280, 2010;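 active means percent inhibition above a per-plate cutoff, the plate mean of test compounds plus 3 SD, cut at about 30% in these data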;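 further: 0% = DMSO wells with GLD-1 and probe and 100% = wells lacking GLD-1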
Mcl-1 Bim block: inhibitors of Bim peptide binding to Mcl-1, primary screen, biochemical, bead-based flow cytometry, multiplex; actives 0.1% (n = 190,000); inhibition, % at 10 µM; Bim peptide-Mcl-1 binding; Induced myeloid leukemia cell differentiation protein Mcl-1 (Homo sapiens), Q07820; in the data active means inhibition above about 40%;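 further: 0% = no compound tracer wells and 100% = peptide blocker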
MCL1-BIM inh: inhibitors of MCL1 binding to BIM-BH3, primary screen, biochemical, fluorescence polarization. Induced myeloid leukemia cell differentiation protein Mcl-1 (Homo sapiens), Q07820. inhibition, % at 10.9 µM. actives 0.68% (n = 320,000). GST-MCL1 / FITC-Bim-BH3 fluorescence polarization;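 active means inhibition above the mean inhibition of all tested compounds plus 3 SD, set per campaign, cut at about 40% in these data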;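 further: 0% = DMSO wells and 100% = unlabeled Bim-BH3 peptide control; higher means more loss of mP so more displacement of Bim peptide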
An asterisk follows results filed as active. In the library only some 2.3% were active in any assay of this set; here they are far more common.

Results for CN1C(=O)/C(=C/c2ccccc2OCc2cccc(F)c2)NC1=S ?
Bcl-xL primary: -2; Mcl1-Bid inh: 78*; Mcl1-Noxa inh: 5; GLD-1 RNA inh: 8; Mcl-1 Bim block: -3; MCL1-BIM inh: 9

What do the screens show for `CCCCNC(=O)C1CC(c2ccccc2[N+](=O)[O-])=NO1` (centres undefined)?
Bcl-xL primary: -6; Mcl1-Bid inh: 7; Mcl1-Noxa inh: -4; GLD-1 RNA inh: 0; Mcl-1 Bim block: 0; MCL1-BIM inh: -11

What do the screens show for `CN(C)S(=O)(=O)c1cccc(NC(=O)c2cc3c(=O)n4ccccc4nc3s2)c1`?
Bcl-xL primary: 4; Mcl1-Bid inh: 69*; Mcl1-Noxa inh: -83; GLD-1 RNA inh: 4; Mcl-1 Bim block: -2; MCL1-BIM inh: -1

What do the screens show for `Cc1cc(C)c(S(=O)(=O)Nc2ccccc2C(=O)N2CCCC2)c(C)c1`?
Bcl-xL primary: 0; GLD-1 RNA inh: 5; MCL1-BIM inh: -3

Results for c1ccc2cc3[nH]c(CN4CCOCC4)nc3cc2c1 ?
Bcl-xL primary: 0; Mcl1-Bid inh: -1; Mcl1-Noxa inh: 10; GLD-1 RNA inh: -2; Mcl-1 Bim block: -3; MCL1-BIM inh: -2

How did CC(C)n1c(SCC(=O)Nc2ccc3c(c2)OCO3)nc2c1c(=O)n(C)c(=O)n2C do in these assays?
Bcl-xL primary: 6; Mcl1-Bid inh: 72*; Mcl1-Noxa inh: 0; GLD-1 RNA inh: 5; Mcl-1 Bim block: 1; MCL1-BIM inh: 3

How did COc1cc(C(=O)OC2CCOC2=O)cc(Cl)c1OC (centres undefined) do in these assays?
Bcl-xL primary: 9; GLD-1 RNA inh: -9; MCL1-BIM inh: 8

Results for Nc1cc([N+](=O)[O-])ccc1Nc1ccc(O)cc1 ?
Bcl-xL primary: 6; Mcl1-Bid inh: -234; Mcl1-Noxa inh: 72*; GLD-1 RNA inh: 2; MCL1-BIM inh: 24

Results for CC1(C)Cc2c(C#N)c(N3CCN(C(=O)c4ccccc4Cl)CC3)nc(-c3ccco3)c2CS1 ?
Bcl-xL primary: 33*; Mcl1-Bid inh: -21; Mcl1-Noxa inh: 46; GLD-1 RNA inh: 13; Mcl-1 Bim block: 0; MCL1-BIM inh: 43*

How did C=C(C)C(=O)Nc1cccc(C2=NOC3(C2)C[C@H](C(N)=O)N(C(=O)c2ccccc2)C3)c1 (some centres undefined) do in these assays?
Bcl-xL primary: 0; Mcl1-Bid inh: -70; Mcl1-Noxa inh: 61*; GLD-1 RNA inh: -4; MCL1-BIM inh: -9

How did COCCn1c(SCC(=O)NC(=O)NCc2ccccc2)nc2ccccc21 do in these assays?
Bcl-xL primary: -1; Mcl1-Bid inh: 56*; Mcl1-Noxa inh: 8; GLD-1 RNA inh: -8; Mcl-1 Bim block: -1; MCL1-BIM inh: -3

Results for O=C(CCN1CCN(c2ccccc2)CC1)N/N=C/c1ccc(O)c(O)c1O ?
Mcl1-Bid inh: -84; Mcl1-Noxa inh: 77*; Mcl-1 Bim block: 9

What do the screens show for `COc1ccc(-c2csc(Nc3ccc(S(N)(=O)=O)cc3)n2)cc1OC`?
Bcl-xL primary: 4; Mcl1-Bid inh: -30; Mcl1-Noxa inh: 51*; GLD-1 RNA inh: 6; Mcl-1 Bim block: 1; MCL1-BIM inh: 6

How did COc1cc(NCCCCCCCN)c2ncccc2c1 do in these assays?
Bcl-xL primary: 4; Mcl1-Bid inh: -23; Mcl1-Noxa inh: 32; GLD-1 RNA inh: -7; Mcl-1 Bim block: 22; MCL1-BIM inh: 1

How did Cc1ccc(C(=O)NCC(c2ccc(F)cc2)N2CCOCC2)cc1 (centres undefined) do in these assays?
Bcl-xL primary: -5; Mcl1-Bid inh: -8; Mcl1-Noxa inh: -10; GLD-1 RNA inh: 8; MCL1-BIM inh: -15

How did O=C(Nc1nccs1)c1ccc(COc2ccc(Cl)cc2)o1 do in these assays?
Bcl-xL primary: 2; Mcl1-Bid inh: -1; Mcl1-Noxa inh: 7; GLD-1 RNA inh: 2; Mcl-1 Bim block: 5; MCL1-BIM inh: 10

What do the screens show for `CC(=O)OCCCN1C(=O)c2cccc3cc(Br)cc(c23)C1=O`?
Bcl-xL primary: -2; GLD-1 RNA inh: 8; MCL1-BIM inh: 7

Results for C[C@@H]1Cc2c(O)c(O)cc(O)c2C(=O)O1 ?
Bcl-xL primary: 7; Mcl1-Bid inh: -99; Mcl1-Noxa inh: 15; GLD-1 RNA inh: 11; MCL1-BIM inh: 6

Results for COc1cc(/C=N\Nc2nc(-c3ccc(C)cc3)c(NC(C)=O)s2)ccc1O ?
Bcl-xL primary: 0; Mcl1-Bid inh: -53; Mcl1-Noxa inh: 83*; GLD-1 RNA inh: -4; MCL1-BIM inh: 1

How did CC1=CC(C)(C)Nc2ccc(OC(=O)CN3C(=O)c4cccc5cccc(c45)C3=O)cc21 do in these assays?
Bcl-xL primary: 36*; Mcl1-Bid inh: -31; Mcl1-Noxa inh: 0; GLD-1 RNA inh: 28; Mcl-1 Bim block: -5; MCL1-BIM inh: 36

Results for COc1ccc(NC(=O)CSc2nc(N)c(C(=O)Nc3ccc(N(C)C)cc3)s2)cc1 ?
Bcl-xL primary: 3; Mcl1-Bid inh: -16; Mcl1-Noxa inh: 26; GLD-1 RNA inh: -7; Mcl-1 Bim block: 0; MCL1-BIM inh: 5

How did O=C(O)c1ccc(NS(=O)(=O)c2ccc3c(c2)C2C=CCC2C(c2ccccc2F)N3)cc1 (centres undefined) do in these assays?
Mcl1-Bid inh: 4; Mcl1-Noxa inh: 93*; Mcl-1 Bim block: -1

What do the screens show for `CC(=O)Nc1nc2n(n1)C(c1ccc(F)cc1)C=C(c1ccccc1)N2` (centres undefined)?
Bcl-xL primary: 52*; Mcl1-Bid inh: -26; Mcl1-Noxa inh: 13; GLD-1 RNA inh: 37*; Mcl-1 Bim block: -2; MCL1-BIM inh: 47*

How did O=C(O)c1cccc(NS(=O)(=O)c2cc(S(=O)(=O)c3ccc(Cl)cc3)ccc2Cl)c1 do in these assays?
Bcl-xL primary: 8; GLD-1 RNA inh: -9; MCL1-BIM inh: 4

What do the screens show for `O=C(COc1ccccc1)NC(=S)Nc1ccc2c(c1)Cc1ccccc1-2`?
Bcl-xL primary: 6; Mcl1-Bid inh: -34; Mcl1-Noxa inh: 52*; GLD-1 RNA inh: 7; Mcl-1 Bim block: 13; MCL1-BIM inh: 16

How did Cc1nc(NC(=O)c2cccnc2Cl)sc1C do in these assays?
Bcl-xL primary: -1; GLD-1 RNA inh: -4; MCL1-BIM inh: -4

How did CN(C)Cc1nc2c([nH]1)c(=O)n(C)c(=O)n2C do in these assays?
Bcl-xL primary: 3; Mcl1-Bid inh: -23; Mcl1-Noxa inh: 8; GLD-1 RNA inh: 0; Mcl-1 Bim block: 2; MCL1-BIM inh: 4

Results for O=C(O)CCc1nn2c3ccccc3n(CC(=O)c3ccccc3)c2nc1=O ?
Bcl-xL primary: 1; Mcl1-Bid inh: 74*; Mcl1-Noxa inh: 28; GLD-1 RNA inh: -1; Mcl-1 Bim block: 3; MCL1-BIM inh: -4
